# Sampled rows, rich in hits. Any-hit rate of the full collection: about 3%.
# TRAIL sens C8: sensitizes caspase-8 expressing cells to TRAIL; actives 1% (n = 360,000); AID 624354; NB7+C8 cells + TRAIL, ATPlite viability luminescence; inhibition (viability loss, TRAIL sensitization), % at 10 µM;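 active = compounds causing at least 50% loss of cell viability in the single-dose screen, relative to plate controls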
# SENP8 block-1: blocks the human protease SENP8. actives 1.2% (n = 330,000). Q96LD8. inhibition, % at 10 µM. purified SENP8, Z-RLRGG-aminoluciferin cleavage, luminescence; in the data active = inhibition above about 50%
# PPC-1+TRAIL kill: compounds killing PPC-1 cancer cells with TRAIL present (potentiator screen, no TRAIL-free arm) | PPC-1 cells + TRAIL, ATPLite viability luminescence | cell killing (% activity), % at 4 µM or 5 µM | actives 0.41% (n = 220,000) | AID 1443;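 active = cell killing above 50% in the first pass at 4 µM, then a duplicate retest at 5 µM averaging 50% or more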;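 also: plate controls were cells with TRAIL plus DMSO for no effect and medium-only wells lacking cells for full effect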
# SENP6 inh: blocks the human protease SENP6. Recombinant SENP6 catalytic domain, aminoluciferin luminescence. Q9GZR1. actives 1.8% (n = 330,000). inhibition, % at 10 µM;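 active = inhibition above about 50% at the single tested dose, limit read from the data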;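 also: plate controls were DMSO wells with enzyme for no effect and DMSO wells lacking enzyme for full effect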
# Target sequence (Q9GZR1 628-1112 limits assumed): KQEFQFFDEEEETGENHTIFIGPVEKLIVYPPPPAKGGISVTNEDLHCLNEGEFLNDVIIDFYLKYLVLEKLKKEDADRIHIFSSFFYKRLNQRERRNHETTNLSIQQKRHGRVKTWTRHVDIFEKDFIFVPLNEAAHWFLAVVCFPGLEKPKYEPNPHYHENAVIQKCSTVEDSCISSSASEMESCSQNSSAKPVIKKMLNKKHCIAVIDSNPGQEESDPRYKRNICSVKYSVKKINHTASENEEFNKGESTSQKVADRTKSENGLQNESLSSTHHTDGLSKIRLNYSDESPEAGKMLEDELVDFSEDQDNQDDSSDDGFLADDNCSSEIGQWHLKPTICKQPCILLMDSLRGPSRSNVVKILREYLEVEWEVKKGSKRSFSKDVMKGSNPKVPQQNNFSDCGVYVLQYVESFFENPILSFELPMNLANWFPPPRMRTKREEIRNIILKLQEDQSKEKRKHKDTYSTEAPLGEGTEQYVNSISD
# SENP7 inh: inhibitors of human SENP7 protease; actives 1.5% (n = 330,000); Q9BQF6; recombinant SENP7, Z-RLRGG-aminoluciferin luminescence, 40 min; inhibition, % at 5 µM;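 active = inhibition above about 50% at the single test dose, limit read from the data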;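 also: plate controls were DMSO with enzyme for no effect and no enzyme buffer wells for full effect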
# SENP8 block-2: inhibitors of human SENP8 protease; Q96LD8; AID 602440; inhibition, % at 20 µM; recombinant SENP8, Nedd8 substrate fluorescence; actives 0.64% (n = 360,000); in the data active = inhibition mostly above about 40%, no sharp cut-off; inactive = mostly below about 27%
# An asterisk follows results filed as active; · = no result given.
SMILES,TRAIL sens C8,SENP8 block-1,PPC-1+TRAIL kill,SENP6 inh,SENP7 inh,SENP8 block-2
CC(=O)OC1C(O)C(C)OC(OC2C(OC(=O)C3CCC4C(C3)OC3(CC(OC(=O)/C=C/c5ccccc5)C(C)CO3)C43CO3)OC(C)C(O)C2OC(C)=O)C1O (stereo not drawn),64*,·,·,·,·,12
C=C[C@@]12CN(C)[C@H]3[C@H]1[C@@]1(C(=O)Nc4ccccc41)C1CC2[C@@H]3CO1,-13,9,·,0,-3,8
CCOc1ccc(-c2cc(C(=O)N3CCC4(CC3)OCCO4)c3ccccc3n2)cc1,71*,·,·,·,·,-425
C[C@@H]1O[C@@H](O[C@@H]2C=C3CC[C@@H]4C(CC[C@]5(C)[C@@H](c6ccc(=O)oc6)CC[C@]45O)[C@@]3(C)CC2)[C@H](O)[C@H](O)[C@H]1O (stereo partly drawn),76*,12,·,3,5,12
CC12CCC(O)CC1CCC1C2CCC2(C)C(C3=CC(=O)OC3)CCC12O (stereo not drawn),64*,·,·,·,·,7
CC(C)N1CCN(Cc2cc3c(cc2Cl)OCO3)CC1CCO (stereo not drawn),-3,-8,-63,-13,0,17
CCOP(=S)(OCC)N1CC1,-7,·,·,·,·,3
COC(=O)C1=C(c2cccc(OC)c2OC)C[C@@H]2CC[C@H]1N2C(=O)N1CCC(C)CC1,13,-6,·,-11,-1,-2
COc1ccc(-[n+]2c(-c3ccccc3)cc(-c3ccccc3)cc2-c2ccccc2)cc1,·,-2,·,3,1,·
C[C@]1(O)CCC2C3CC[C@H]4C[C@@H](OC(=O)CNC(=O)CN)CC[C@]4(C)C3CC[C@@]21C (stereo partly drawn),-22,2,·,17,4,16
C[C@]12CC[C@H](O)C[C@H]1CC[C@@H]1[C@@H]2CC[C@]2(C)[C@@H](C3=CC(=O)OC3)CC[C@]12O,37,7,·,-2,-5,5
O=[N+]([O-])c1ccc(O)c([N+](=O)[O-])c1,-5,-2,·,-16,-5,15
CC(C)(C)c1cc([N+](=O)[O-])cc(C(C)(C)C)c1O,·,-1,21,2,6,·
CCCCCN1C(=O)c2ccccc2[C@@]2(C(=O)OCC)Cc3cc(OC)ccc3[C@@H]12,59*,·,·,·,·,9
COc1cc(C(=S)N2CCOCC2)cc(OC)c1OC(=O)Cc1ccccc1,-11,-11,11,-20,-5,12
CN(C)Cc1ccccc1OC(=O)N(C)C,-11,-8,16,-31,-3,19
CC(=O)O[C@H]1C[C@@H]2OC3C=C(C)CCC3(C)[C@@]1(C)[C@@]21CO1 (stereo partly drawn),26,·,·,·,·,21
CN1C(=O)NC(=O)C(N=Nc2ccc(Cl)cc2)C1=O (stereo not drawn),16,·,·,·,·,22
C=CC[N+]1(C)C2CCC1CC(O)C2 (stereo not drawn),-12,2,18,-16,2,2
COc1ccccc1-n1c(-c2ccccc2Cl)nc2ccccc2c1=O,4,9,·,7,5,4
CC(O)C1C=CC=CC(=O)OC2CC3OC4C5OC5(C)CCC4(COC(=O)C4OC4(C)C(O)CO1)C2(C)C31CO1 (stereo not drawn),61*,·,·,·,·,9
O=C1NC(=O)N(Cc2ccc(F)cc2)C(=O)/C1=C\c1ccc([N+](=O)[O-])s1,-6,18,10,32,4,50*
Cc1cc(O)c2c(c1)OC(C)(C)C1=C2CC(C)CC1 (stereo not drawn),-17,11,·,-22,-4,19
COc1ccc(CN2C(=O)NC(=O)/C(=C/c3ccc([N+](=O)[O-])s3)C2=O)cc1,11,11,-9,34,3,43*
NCCc1cc(O)c(O)cc1O,14,·,·,·,·,36*
SMILES,TRAIL sens C8,SENP8 block-1,PPC-1+TRAIL kill,SENP6 inh,SENP7 inh,SENP8 block-2
C[C@]12CC[C@H]3C(CCC4(O)CC(O)CC[C@]34C=O)C1=CC[C@H]2c1ccc(=O)oc1 (stereo partly drawn),54*,-11,·,-16,-2,3
CC(=NC(C)c1ccccc1)c1c(O)[nH]c(=O)[nH]c1=O (stereo not drawn),-12,1,18,4,6,17
N=C1c2ccccc2CN1c1ncccn1,4,-9,0,-19,-4,11
CC(=O)OC1C(=O)OCC23CCC4(C)OC4C2OC2CC(OC(=O)C=CC=CC(=O)OCCC1C)C3(C)C21CO1 (stereo not drawn),64*,·,·,·,·,18
CCOC(=O)C(=CNc1ccc(C(O)(C(=O)OCC)C(F)(F)F)cc1C)C(=O)OCC (stereo not drawn),73*,-1,10,3,4,-11
CC(C)[C@H]1C(=O)O[C@H](C(C)C)C(=O)N(C)[C@@H](C(C)C)C(=O)O[C@H](C(C)C)C(=O)N(C)[C@@H](C(C)C)C(=O)O[C@H](C(C)C)C(=O)N1C,53*,-13,48,-20,-12,22
CC(=O)OC1CC(OC2C(O)CC(OC3C(O)CC(OC4CCC5(C)C(CCC6C5CCC5(C)C(C7=CC(=O)OC7)CCC65O)C4)OC3C)OC2C)OC(C)C1OC1OC(CO)C(O)C(O)C1O (stereo not drawn),66*,·,·,·,·,11
O=[N+]([O-])c1ccc(Cl)c([N+](=O)[O-])c1,81*,0,·,7,3,27
COC12C(COC(N)=O)C3=C(C(=O)C(C)=C(N)C3=O)N1CC1C2N1C (stereo not drawn),-1,18,1,13,5,37
CCCN1CCc2cccc3c2[C@H]1Cc1ccc(O)c(O)c1-3,46*,-4,·,25,1,-59
COc1ccccc1N1CCN(Cc2ccc(Br)s2)CC1,8,3,3,1,-2,8
COC(=O)C12OCC34C(CC5C(C)=C(O)C(=O)CC5(C)C3C(O)C1O)OC(=O)C(OC(=O)/C=C(\C)C(C)C)C24 (stereo not drawn),58*,·,·,·,·,13
COC(=O)C(O)(c1c[nH]c2ccccc12)C(F)(F)F (stereo not drawn),9,-1,-2,-11,7,18
CC1CCC(C(C)C)C(OC(=O)Cn2c(COc3ccccc3)[n+](C)c3ccccc32)C1 (stereo not drawn),53*,-7,9,-15,5,17
C#C[C@@]1(O)CCC2C3CCC4=C/C(=N/OCC(=O)NC(CCC(N)=O)C(=O)O)CC[C@]4(C)C3CC[C@@]21C (stereo partly drawn),-17,-11,·,-21,-6,14
Nc1ncnc2c1ccn2[C@@H]1O[C@H](CO)[C@@H](O)[C@H]1O,88*,-7,·,1,7,9
Oc1ccc(-[n+]2c(-c3ccccc3)cc(-c3ccccc3)cc2-c2ccccc2)cc1,65*,1,·,0,-15,-44

# Bioassay records: PubChem BioAssay, Sanford-Burnham Center for Chemical Genomics
